# Assay results as given in PubChem BioAssay (NCATS).
# Results filed as inconclusive are left out. Entries that show only a call come without a potency. The source made the active and inactive calls. Calls come from the whole dose curve; as a rule, active = well fitted inhibition curve with a large enough effect; inconclusive = small, poorly fitted or top-dose-only effect; inactive = flat fitted curve, though single readings scatter. Where a SMILES comes first, the peptide text is derived from it. Bridges are numbered along the chain shown (N, C = ends). [ ]: non-standard residue; d: D form. NMeY = CN[CH](Cc1ccc(O)cc1)C(=O)O
# Test: P-glycoprotein substrates identified in KB-8-5-11 adenocarcinoma cell line, qHTS therapeutic library screen (AID 1346987); note: nearly all actives have a fitted effect of over 65% in size
# Conditions: KB-8-5-11 (P-gp overexpressing) viability, CellTiter-Glo, 72 h; series mostly up to 44.5 µM
# Summary of the method: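 KB-8-5-11, a colchicine-selected P-gp-overexpressing KB-3-1 subline, was grown without colchicine for the assay. Cells were seeded at 500 cells/well, dosed in concentration-response and incubated 72 h at 37 degree C, 5% CO2. Viability was read by CellTiter-Glo luminescence.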
# Potency is the fitted concentration of half-maximal effect.
Structure (SMILES),Potency,"activity change, negative = cytotoxicity"
Cc1ccc(NC(=O)C(=O)NC2CC(C)(C)NC(C)(C)C2)cc1,inactive,–
Cc1cc(Nc2ccc(NC(=O)c3ccc(Nc4ccnc5ccccc45)cc3)cc2)nc(N)n1,inactive,–
CC(Nc1ncnc2nc[nH]c12)c1cc2cccc(Cl)c2c(=O)n1-c1ccccc1 (centres undefined),inactive,–
COc1ccc(-c2cnc3ccc(NCc4ccc(S(N)(=O)=O)cc4)nn23)cc1OC,inactive,–
O=C(c1ccc(/C=C/c2n[nH]c3ccccc23)cc1)N1CCNCC1,6510 nM (active),–
CCc1cc(CN2CC(C(=O)O)C2)sc1-c1noc(-c2ccc(Oc3ccccc3)cc2)n1,inactive,–
CC1=CC(=O)[C@]2(O[C@@H]3O[C@@H](C)[C@H](O)[C@@H](O)[C@H]3OC(=O)/C=C/c3ccccc3)C=CO[C@@H](O[C@@H]3O[C@H](CO)[C@@H](O)[C@H](O)[C@H]3O)[C@H]12,inactive,–
COCCN1CCN(Cc2ccc(-c3n[nH]c4c3C(=O)c3c(NC(=O)NN5CCOCC5)cccc3-4)cc2)CC1,2590 nM (active),–
CCC1C(=O)N(C)c2cnc(Nc3ccc(C(=O)NC4CCC(N5CCN(CC6CC6)CC5)CC4)cc3OC)nc2N1C(C)C (centres undefined),291 nM (active),–
C/C=C/c1ccc2c(c1)[C@@H](C)[C@H](c1ccc(O)cc1)O2,inactive,–
O=C(O)/C=C/c1cc2c(cc1O[C@@H]1O[C@H](CO)[C@@H](O)[C@H](O)[C@H]1O)OCO2,inactive,–
C/C=C/C1=CC2=C(CO1)C(=O)C(C)(O)C(OC(=O)c1c(C)cc(OC)cc1O)C2 (centres undefined),inactive,–
CC(=O)NC1=NN(C(C)=O)C(C)(c2ccccc2)S1 (centres undefined),5800 nM (active),–
OC/C=C/C=C/[C@H]1Cc2cc(O)cc(O)c2O1,inactive,–
N[C@H]1Cc2ccccc2N(O)C1=O,inactive,–
Cc1cccc(C)c1-n1c(=O)c2cnc(Nc3ccc(N4CCN(C)CC4)cc3)nc2n2c3ccccc3nc12,920 nM (active),–
CCC(C)C1NC(=O)C2CCCN2C(=O)C(NC(C)=O)C(C)OC(=O)C(Cc2ccc(OC)cc2)N(C)C(=O)C2CCCN2C(=O)C(C(C)C)NC1=O (centres undefined) (Ac-TPIVP[NMeY](Me); ester 1-C; configuration not given here),inactive,–
C[C@@H]1O[C@@H](O[C@H]2[C@H](O)[C@@H](O)[C@H](O[C@H]3[C@H](O[C@H]4CC[C@@]5(C)C(=CC[C@@H]6C5CC[C@]5(C)[C@@H]7[C@H](C[C@@H]65)O[C@]5(CC[C@@](C)(CO[C@@H]6O[C@H](CO)[C@@H](O)[C@H](O)[C@H]6O)O5)[C@H]7C)C4)O[C@H](CO)[C@@H](O)[C@@H]3O)O[C@@H]2CO)[C@H](O)[C@H](O)[C@H]1O (some centres undefined),–,4.84% [at 9.29 µM] (inactive)
O=C(O)Cc1cn(C2OCC(O)C(O)C2O[C@@H]2O[C@H](CO)[C@@H](O)[C@H](O)[C@H]2O)c2ccccc12 (some centres undefined),inactive,–
C#CCN(Cc1cc2c(=O)n(C)c(CN3CCN(C)CC3)nc2cc1Cl)c1ccc(C(=O)NCc2cccnc2)cc1,259 nM (active),–

Structure (SMILES),Potency,"activity change, negative = cytotoxicity"
CN(C)C(=O)NC1CCC(CCN2CCN(c3cccc(Cl)c3Cl)CC2)CC1 (centres undefined),–,-11.3% [at 9.29 µM] (inactive)
CC(C)[C@@H]1C(=O)N(S(C)(=O)=O)[C@@H]2CCN(C(=O)/C=C/CN3CCCCC3)[C@H]21,inactive,–
Nc1nc(Nc2ccc(S(N)(=O)=O)cc2)n(C(=S)Nc2c(F)cccc2F)n1,1160 nM (active),–
Cc1cc(O)c(-c2ccc([C@@H](C)CN(C)C)cc2)c2c1[nH]c(=O)c1sccc12,82 nM (active),–
COc1ccc(C2=N[C@@H](c3ccc(Cl)cc3)[C@@H](c3ccc(Cl)cc3)N2C(=O)N2CCNC(=O)C2)c(OC(C)C)c1,inactive,–
C=C(C(=O)O)C1CC(O)C2(C)CCCC(=C)C2C1 (centres undefined),inactive,–
CC(C)=CC/C=C(\C)[C@H]1CC[C@]2(C)[C@@H]1[C@H](O)C[C@@H]1[C@@]3(C)CC[C@H](O)C(C)(C)[C@@H]3[C@@H](O[C@@H]3O[C@H](CO)[C@@H](O)[C@H](O)[C@H]3O)C[C@]12C,inactive,–
C=C(C)C1Cc2cc(C(=O)OC3OC(CO)C(O)C(O)C3O)ccc2O1 (centres undefined),inactive,–
CCCC1(c2ccccc2)NC(=O)N(CC(=O)N(C)Cc2c(F)cccc2Cl)C1=O (centres undefined),inactive,–
O=C(Cc1ccc(-c2ccccc2)cc1)NC1CCC1,inactive,–
C=C1C[C@]23C[C@H]1[C@@H](O)C[C@H]2[C@@]12C=C[C@H](O)[C@@](C)(C(=O)O1)[C@H]2[C@@H]3C(=O)O,inactive,–
O=C(/C=C/c1ccc(O)cc1)OC1[C@H](O)CC(O)(C(=O)O)C[C@H]1O (some centres undefined),inactive,–
C=C1CN(Cc2ccc(C(=O)Nc3ccccc3N)cc2)C(=O)c2ccccc21,1300 nM (active),–
CC1(C)CCCC2(C)C1CC(=O)C13CC(CCC12)C(O)(CO)C3 (centres undefined),inactive,–
CON(C)C(=O)[C@H](O)[C@H](Cc1ccccc1)NC(=O)c1cc2cc(Cl)ccc2[nH]1,inactive,–
O=C1Nc2ccccc2C(O)(c2ccccc2)C1O (centres undefined),inactive,–
C[C@H]1CC(=O)Nc2cccc(-c3cnn(C(C)(C)C)c3)c2N1,inactive,–
C[C@@H]1O[C@@H](O[C@H]2[C@H](O[C@H]3[C@H](O[C@H]4CC[C@@]5(C)C(CC[C@]6(C)C5CC=C5[C@@H]7CC(C)(C)C[C@@H](O)[C@]7(C)CC[C@]56C)[C@@]4(C)CO)O[C@H](C(=O)O)[C@@H](O)[C@@H]3O)OC[C@H](O)[C@@H]2O)[C@H](O)[C@H](O)[C@H]1O (some centres undefined),–,3.08% [at 9.29 µM] (inactive)
CC1(C)CCCC2(C)C(C(=O)O)=CCC12 (centres undefined),inactive,–
